Compound activity as filed in PubChem BioAssay.
The list is not random: actives were taken first. Their share in the collection is about 7.4%.
ELG1 genotoxic: qHTS screen for small molecules that induce genotoxicity in human embryonic kidney (HEK293T) cells expressing luciferase-tagged ELG1 | 330,000 tested, 1.3% active | AID 504466, 2011 | Potency, µM (titrated, usually from 46 µM), for inactives: at the highest dose activity change, positive = activation, usual class: activators | HEK293T ELG1-luciferase reporter, luminescence, 16 h; also: % of control where 0% means no effect; nearly all actives have a fitted effect of over 60% in size
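Step 1: seed 2,000 HEK293T ELG1-luciferase cells per well. Step 2: add compound or DMSO, incubate 16 hr at 37 °C. Step 3: ONE-Glo, 30 min at room temperature, read luminescence.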
SMN2 splice up: qHTS Assay for Enhancers of SMN2 Splice Variant Expression | HEK293 SMN2-luciferase splicing reporter, luminescence, 30-36 h | Potency, µM (highest dose often 46.1 µM), for the others: top-dose activity change, positive = activation, hits mostly activators | 210,000 tested, 2.8% active; also: % of control where 0% means no effect; nearly all actives have a fitted effect of over 55% in size
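qHTS luciferase splicing reporter: luminescence rises when SMN2 exon 7 is included in transfected HEK293 cells. Compound exposure lasted 30-36 h at 37C, with 4.5 mM final sodium butyrate as control, followed by a ONE-Glo read.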
Rab9 promoter act: qHTS Assay for Rab9 Promoter Activators; Huh7 Rab9 promoter-luciferase reporter, luminescence, 24 h; 320,000 tested, 2.8% active; Potency, µM (highest dose often 9.22 µM), without a hit: at the top dose activation, negative = inhibition, actives largely listed as activators; also: % of control where 0% means no effect; nearly all actives have a fitted effect of over 60% in size
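Luciferase signal after 10 min detection reagent at ambient indicates Rab9 promoter upregulation; stably transfected Huh7 cells were treated 24 h with compound in DMSO at 37 °C, 5% CO2.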
FLuc counter: qHTS profiling assay for firefly luciferase inhibitor/activator using purifed enzyme and Km concentrations of substrates (counterscreen for miR-21 project). Potency, µM (series often up to 57.5 µM), for inactives: at the highest dose activity change, negative = inhibition, most hits filed as inhibitors. Luciferin 4-monooxygenase (Photinus pyralis), P08659. AID 588342, 2011. 360,000 tested, 6.9% active. purified FLuc, Km substrates, luminescence inhibition;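 also: plate controls were vehicle for no effect and reference inhibitor for full effect; nearly all actives have a fitted effect of over 55% in size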
Target sequence (P08659 whole entry, looked up): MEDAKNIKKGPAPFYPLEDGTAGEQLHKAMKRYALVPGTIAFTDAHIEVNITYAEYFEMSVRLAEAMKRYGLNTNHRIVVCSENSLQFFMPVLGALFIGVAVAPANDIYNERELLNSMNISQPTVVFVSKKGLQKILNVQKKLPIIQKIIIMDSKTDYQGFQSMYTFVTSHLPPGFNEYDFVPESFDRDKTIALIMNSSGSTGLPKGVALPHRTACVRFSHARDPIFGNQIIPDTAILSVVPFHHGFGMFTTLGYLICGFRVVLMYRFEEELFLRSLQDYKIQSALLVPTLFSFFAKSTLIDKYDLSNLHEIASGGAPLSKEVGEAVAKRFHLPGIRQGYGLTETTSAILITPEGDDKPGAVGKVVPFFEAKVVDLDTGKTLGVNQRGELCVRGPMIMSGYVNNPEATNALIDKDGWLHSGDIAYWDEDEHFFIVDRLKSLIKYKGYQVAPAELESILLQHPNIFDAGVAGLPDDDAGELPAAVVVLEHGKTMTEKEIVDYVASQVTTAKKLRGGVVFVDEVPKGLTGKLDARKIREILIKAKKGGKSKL
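Purified P. pyralis luciferase (10nM final) with 10uM D-luciferin and 10uM ATP (Km levels) in 50mM Tris acetate pH 7.5, 10mM Mg acetate, 0.01% Tween-20, 0.05% BSA; qHTS 6-point titration, ~60 µM downward; luminescence read.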
NPC1 prom act: qHTS Assay for NPC1 Promoter Activators | 320,000 tested, 2.4% active | Huh7 NPC1 promoter luciferase reporter, 24 h | Potency, µM (top dose mostly 9.22 µM), inactives show at the highest dose activation, usual class: activators; also: % of control where 0% means no effect; nearly all actives have a fitted effect of over 60% in size
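NPC1 promoter–luciferase Huh7 cells; 24 h compound; luminescence.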
Active calls of the source: *; ? = inconclusive; · = no result given; [ ] = dose if it differs, or a comment. Calls follow the shape of the dose curve; as a rule, active = well fitted curve in the direction sought with a large enough effect; inconclusive = small, poorly fitted or top-dose-only effect, or another doubt; inactive = no such curve, though single readings can be large; an effect the other way counts as inactive or inconclusive. Potency is read from the fitted curve at half-maximal effect.

SMILES | ELG1 genotoxic | SMN2 splice up | Rab9 promoter act | FLuc counter | NPC1 prom act
CC1CCCN(c2oc(-c3cccc4ccccc34)nc2C#N)C1 (stereo not given) | ? | -12% | ? | 5.4µM* | ?
CCOC(=O)Cn1c(S(=O)(=O)Cc2ccc(F)cc2)nc(-c2ccccc2)c1-c1ccccc1 | -8% | 7.1µM* | 2% | -1% | 1%
Cc1cc(C(=O)Nc2cccnc2)no1 | 4% | 4% | -1% | -2% | 0%
Nc1cccc2c1C(=O)N(CCOc1ccccc1F)C2=O | 0.41µM* | · | 0.35µM* | 0.76µM* | 0.35µM*
CCC(CC)C(=O)Nc1ccc(S(=O)(=O)N2CCC(c3nc4ccccc4s3)CC2)cc1 | · | · | · | -1% | ·
O=C(NCc1ccccn1)c1ccc(-c2ccccc2)cc1 | ? | · | ? | 12µM* | ?
O=C(CSc1nc2c(oc3ccccc32)c(=O)n1-c1ccccc1)Nc1ccc(F)c(Cl)c1 | · | 10% | · | 4% | ·
COc1ccc2c(c1)CC/C(=C\C=C\c1ccccc1OC)C2=O | 9% | 11µM* | ? | 2.1µM* | ?
Nc1ncnc2nc(Sc3ccc(Cl)cc3)[nH]c12 | 1% | -27% | -4% | -2% | -2%
COc1ccc(CCC(=O)OCC(=O)N(CC(C)C)c2c(N)n(Cc3ccccc3)c(=O)[nH]c2=O)cc1 | 1% | · | -4% | 5% | -5%
Cc1ccc(N2CCN(CCC(=O)O)CC2)cc1 | · | 3%[9.22 µM] | · | · | ·
COc1ccc(-n2c(=O)c3ccc(C(=O)NCc4ccc(C)cc4)cc3n(Cc3ccc(F)cc3Cl)c2=O)cc1 | · | -5% | · | -1% | ·
COc1ccc([C@H]2[C@H](C(=O)OC(C)(C)C)N3N=Cc4ccccc4C3C23C(=O)c2ccccc2C3=O)cc1OC (stereo not given in full) | -2% | 10% | -2% | 15µM* | 0%
CCN1C(=O)c2cccc3c(NC(=O)c4ccc(S(=O)(=O)N(C)C)cc4)ccc1c23 | 16% | 13µM* | -6% | -8% | -5%
COc1ccc(OCc2cc(C(=O)NCc3cccc(C)n3)no2)c(Cl)c1 | 26% | · | ? | 24µM* | ?
Cc1ccccc1-c1noc(-c2ccccc2OCC(=O)Nc2cccc([N+](=O)[O-])c2)n1 | · | · | · | 3% | ·
C/C(=C\C(=O)c1ccc(C)cc1)Nc1ccc(N2CCOCC2)cc1 | 0% | 9% | 14% | -1% | 0%
COc1ccc(NC(=O)c2ccc3nc(-c4ccccc4)c(-c4ccccc4)nc3c2)c(OC)c1 | 13% | -11% | -2% | 6% | 2%
O=C(Nc1cccnc1)c1cc(-c2ccc(Cl)cc2Cl)on1 | ? | · | ? | 0.38µM* | 4µM*
COc1cc(-c2nc(-c3ccc4c(c3)-c3ccccc3S4(=O)=O)c(-c3ccccc3)[nH]2)cc(OC)c1OC | -9% | 29% | 5% | 4.8µM* | 0%
N=c1sc2ccccc2n1CCS (tested in a mixture with another compound) | · | -4%[9.22 µM] | · | · | ·
O=C(Nc1ccccc1)c1cccc2c(=O)c3c([nH]c12)CCCC3 | · | · | · | 2% | ·
CCOC(=O)CSc1nc2c(sc3ccccc32)c(=O)n1Cc1ccc(OC)cc1 | · | · | · | -5% | ·
CCOCC(=O)Nc1ccc(OCc2ccccc2)cc1 | ? | ? | ? | 17µM* | 20%
CCn1c(=O)cc(SCC(=O)N2CCN(C)CC2)c2ccccc21 | ? | ? | 2% | 1% | -1%
N#CCCNS(=O)(=O)c1ccc(C(=O)OCCCOC(=O)c2ccc(S(=O)(=O)NCCC#N)cc2)cc1 | -12% | · | 11% | 1.2µM* | 16%
Fc1ccccc1N1CCN(c2nnc(C(F)(F)F)c3nnn(Cc4ccccc4)c23)CC1 | · | 5% | · | -1% | ·
COCCNC(=O)Cn1c(=O)n(CCCCCC(=O)NCc2ccccc2Cl)c(=O)c2sccc21 | · | -2% | · | -1% | ·
OC1CCCN(C(=S)Nc2ccc(SC(F)F)cc2)C1 (stereo not given) | 9% | ? | 14% | 11µM* | 14%
